Test results: PubChem BioAssay (NCI)
Where “and” joins values, the source holds several entries; their conditions need not be identical. Equal values may be shown once. This is part of a sample that, as a whole, favours compounds with a hit. Of some 83,000 tested, about 20% had one in any assay.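 Percent growth is the endpoint: 0 to 100 indicates growth inhibition (40 means 60% inhibition), 0 means no net growth, and negative values indicate cell death.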 Calls of active or inactive are those of the source. How the source made its calls: active means growth percent below 10; inactive means the rest.

Columns and labels:
Assay in all cases: NCI-60 one-dose screen, 48 h (100 = growth as untreated, 0 = no growth, -100 = all killed)
Details in all cases: 10 µM unless noted
NCI-H23 lung = system: NCI-H23 lung
NCI-H226 lung = system: NCI-H226 lung
NCI-H322M lung = system: NCI-H322M lung
HOP-62 NSCLC = system: HOP-62 NSCLC
NCI-H460 lung = system: NCI-H460 lung
HOP-92 NSCLC = system: HOP-92 NSCLC
NCI-H522 lung = system: NCI-H522 lung
A549/ATCC NSCLC = system: A549/ATCC NSCLC
786-0 renal = system: 786-0 renal
COLO 205 colon = system: COLO 205 colon
DU-145 prostate = system: DU-145 prostate
K-562 leukemia = system: K-562 leukemia
MALME-3M melanoma = system: MALME-3M melanoma
MDA-MB-231 breast = system: MDA-MB-231 breast
RXF 393 renal = system: RXF 393 renal
SF-268 CNS = system: SF-268 CNS
SF-295 CNS = system: SF-295 CNS
SF-539 CNS = system: SF-539 CNS
UACC-257 melanoma = system: UACC-257 melanoma
M14 melanoma = system: M14 melanoma

Measured: growth

C[Se]/C=C1/C(=O)N(c2c(Cl)cccc2Cl)c2ccccc21
active: A549/ATCC NSCLC 7.85% | SF-268 CNS 8.58% | SF-539 CNS 0.963% | UACC-257 melanoma -4.62%
inactive: NCI-H23 lung 39% | NCI-H226 lung 10.9% | NCI-H322M lung 37.5% | HOP-62 NSCLC 22% | NCI-H460 lung 14.6% | HOP-92 NSCLC 15.7% | NCI-H522 lung 21.1% | 786-0 renal 51.1% | COLO 205 colon 38.9% | DU-145 prostate 43.9% | K-562 leukemia 20.3% | MALME-3M melanoma 37.4% | MDA-MB-231 breast 31.1% | RXF 393 renal 19.4% | SF-295 CNS 38% | M14 melanoma 20.4%

C/C(=C(\c1ccc(OCCN2CCOCC2)cc1)c1ccc(OC(=O)Cc2ccccc2)cc1)c1ccc(Cl)cc1
inactive: NCI-H23 lung 86% | NCI-H226 lung 103% | NCI-H322M lung 90.6% | HOP-62 NSCLC 98.9% | NCI-H460 lung 97.6% | HOP-92 NSCLC 70% | NCI-H522 lung 72.9% | A549/ATCC NSCLC 90.4% | 786-0 renal 77.7% | COLO 205 colon 106% | DU-145 prostate 97.8% | MALME-3M melanoma 104% | MDA-MB-231 breast 96.8% | RXF 393 renal 89.6% | SF-268 CNS 90.1% | SF-295 CNS 98.9% | SF-539 CNS 98.2% | UACC-257 melanoma 87.5% | M14 melanoma 85.1%
active: K-562 leukemia 7.15%

CC1(C)S[C@H]2CC[C@H]3OC(=O)[C@@H]1N23
inactive: NCI-H23 lung 94.7% | NCI-H226 lung 98.1% | NCI-H322M lung 98.7% | HOP-62 NSCLC 104% | NCI-H460 lung 110% | HOP-92 NSCLC 77.9% | NCI-H522 lung 88.9% | A549/ATCC NSCLC 96.6% | 786-0 renal 106% | COLO 205 colon 137% | DU-145 prostate 116% | K-562 leukemia 111% | MALME-3M melanoma 101% | MDA-MB-231 breast 121% | RXF 393 renal 103% | SF-268 CNS 113% | SF-295 CNS 88% | SF-539 CNS 104% | UACC-257 melanoma 116% | M14 melanoma 106%

COc1cc(C2C3=C(CCCC3=O)N(CCO)c3cc4c(cc32)CCC4)cc(OC)c1OC (stereo not drawn)
inactive: NCI-H23 lung 80.8% | NCI-H226 lung 103% | NCI-H322M lung 75.1% | HOP-62 NSCLC 92.6% | NCI-H460 lung 36.4% | HOP-92 NSCLC 76% | NCI-H522 lung 62.7% | A549/ATCC NSCLC 58.9% | 786-0 renal 84.6% | COLO 205 colon 74% | DU-145 prostate 94.1% | K-562 leukemia 78.7% | MALME-3M melanoma 93.1% | MDA-MB-231 breast 82.1% | RXF 393 renal 100% | SF-268 CNS 90.4% | SF-295 CNS 99.9% | SF-539 CNS 106% | UACC-257 melanoma 67.2% | M14 melanoma 98%

CCCCCCCCCCCCCCCC[N+](C)(C)C
-65.5% (active) and 10.1% (inactive): SF-295 CNS
-70% (active) and 60.7% (inactive): NCI-H322M lung
active: HOP-62 NSCLC -76.6% and -23.9% | NCI-H460 lung -84% and 0.102% | HOP-92 NSCLC -45.3% and -18.4% | NCI-H522 lung -57.9% and -39.7% | 786-0 renal -83.5% and 4.56% | COLO 205 colon -74% and -89.8% | K-562 leukemia -70% and 9.42% | MDA-MB-231 breast -76.5% and -8.58% | RXF 393 renal -31.9% | SF-268 CNS -57.5% and -3.48% | SF-539 CNS -67.3% and -8.94% | M14 melanoma -87.8% and -43.2%
-91.4% (active) and 15.9% (inactive): DU-145 prostate
inactive: A549/ATCC NSCLC 29.4% | UACC-257 melanoma 61.2%
-83.6% (active) and 20.7% (inactive): NCI-H23 lung
-54.8% (active) and 46.7% (inactive): NCI-H226 lung
-76.5% (active) and 13.8% (inactive): MALME-3M melanoma

C[N+]1(C)CCCC1c1cccnc1 (stereo not drawn)
inactive: NCI-H23 lung 101% | NCI-H226 lung 98.3% | NCI-H322M lung 104% | HOP-62 NSCLC 101% | NCI-H460 lung 108% | HOP-92 NSCLC 88.9% | NCI-H522 lung 102% | A549/ATCC NSCLC 95.9% | 786-0 renal 91% | COLO 205 colon 109% | DU-145 prostate 110% | K-562 leukemia 99.3% | MALME-3M melanoma 92.1% | MDA-MB-231 breast 109% | RXF 393 renal 102% | SF-268 CNS 108% | SF-295 CNS 100% | SF-539 CNS 107% | UACC-257 melanoma 96.9% | M14 melanoma 97.5%

Cc1cc(N(CCCl)CCCl)ccc1/C=N\NC(=O)c1cccnc1
inactive: NCI-H23 lung 66.1% and 73.8% | NCI-H322M lung 108% and 97.9% | HOP-62 NSCLC 80.4% and 87.5% | NCI-H460 lung 21.2% and 28.7% | HOP-92 NSCLC 88.9% and 94.3% | NCI-H522 lung 82.3% and 105% | A549/ATCC NSCLC 73.5% and 82.5% | 786-0 renal 81.1% and 84% | COLO 205 colon 94.1% and 102% | DU-145 prostate 75.6% and 75.4% | K-562 leukemia 85.2% and 91.8% | MALME-3M melanoma 107% | MDA-MB-231 breast 112% and 94.5% | RXF 393 renal 100% and 85.6% | SF-268 CNS 80.4% and 72.5% | SF-295 CNS 49.6% | SF-539 CNS 54.2% and 73.7% | UACC-257 melanoma 84.9% and 88.6% | M14 melanoma 96% and 92.1%
-36.1% (active) and 11.8% (inactive): NCI-H226 lung

N#CC(NC(=O)CCl)=C(Cl)Cl
active: HOP-92 NSCLC -71.5% | NCI-H522 lung -84.4% | 786-0 renal -72.2% | COLO 205 colon -90.4% | K-562 leukemia -23.6% | MALME-3M melanoma -79.1% | MDA-MB-231 breast 1.44% | RXF 393 renal -78% | SF-539 CNS 5.84% | UACC-257 melanoma 3.34% | M14 melanoma -91.1%
inactive: NCI-H23 lung 28.5% | NCI-H226 lung 70.8% | NCI-H322M lung 78.6% | HOP-62 NSCLC 73.2% | NCI-H460 lung 50.7% | A549/ATCC NSCLC 66.8% | DU-145 prostate 44.1% | SF-268 CNS 28.9% | SF-295 CNS 89.9%

C#Cc1cccc(Nc2nc(Cl)nc3cc(NC(=O)CF)ccc23)c1
inactive: NCI-H23 lung 80.2% | NCI-H226 lung 86.6% | NCI-H322M lung 80% | HOP-62 NSCLC 70% | NCI-H460 lung 29.4% | HOP-92 NSCLC 91.1% | NCI-H522 lung 28.9% | A549/ATCC NSCLC 55.4% | 786-0 renal 92.9% | COLO 205 colon 41.8% | DU-145 prostate 98.1% | K-562 leukemia 28% | MALME-3M melanoma 70.5% | MDA-MB-231 breast 64.5% | RXF 393 renal 100% | SF-268 CNS 87.8% | SF-295 CNS 71.9% | SF-539 CNS 89.1% | UACC-257 melanoma 88.7% | M14 melanoma 48.3%

COC[C@H]1OC(=O)c2coc3c2[C@@]1(C)C1=C(C3=O)[C@@H]2CCC(=O)[C@@]2(C)C[C@H]1OC(C)=O
inactive: NCI-H23 lung 56.5% | NCI-H226 lung 62.5% | NCI-H322M lung 35.3% | HOP-62 NSCLC 57.7% | NCI-H460 lung 43% | NCI-H522 lung 48.4% | A549/ATCC NSCLC 10.1% | 786-0 renal 39.3% | COLO 205 colon 65.2% | DU-145 prostate 45.2% | K-562 leukemia 70.7% | MALME-3M melanoma 32.8% | MDA-MB-231 breast 67.8% | RXF 393 renal 10.4% | SF-268 CNS 51.8% | SF-295 CNS 39.5% | SF-539 CNS 28.6% | UACC-257 melanoma 23%
active: HOP-92 NSCLC -0.194%

O=C(Cc1ccccc1)NC(O)C(Cl)(Cl)Cl (stereo not drawn)
inactive: NCI-H23 lung 102% | NCI-H226 lung 97.2% | NCI-H322M lung 122% | HOP-62 NSCLC 110% | NCI-H460 lung 120% | HOP-92 NSCLC 123% | NCI-H522 lung 105% | A549/ATCC NSCLC 96.3% | 786-0 renal 94.7% | COLO 205 colon 118% | DU-145 prostate 118% | K-562 leukemia 98.3% | MALME-3M melanoma 115% | MDA-MB-231 breast 106% | RXF 393 renal 105% | SF-268 CNS 104% | SF-295 CNS 103% | SF-539 CNS 108% | UACC-257 melanoma 103% | M14 melanoma 101%

CC1OC(=O)C(C(C)C)NC(=O)C(C(C)C)OC(=O)C(C(C)C)NC(=O)C(C)OC(=O)C(C(C)C)NC(=O)C(C(C)C)OC(=O)C(C(C)C)NC(=O)C(C)OC(=O)C(C(C)C)NC(=O)C(C(C)C)OC(=O)C(C(C)C)NC1=O (stereo not drawn)
active: NCI-H23 lung -2.18% | NCI-H226 lung 0.0533% | NCI-H322M lung -3.44% | HOP-62 NSCLC -50% | NCI-H460 lung -11.9% | HOP-92 NSCLC -38.8% | NCI-H522 lung -21.2% | A549/ATCC NSCLC -41.2% | 786-0 renal -6.45% | COLO 205 colon -81% | DU-145 prostate -60.2% | K-562 leukemia -38.2% | MALME-3M melanoma 9.37% | MDA-MB-231 breast -67.9% | RXF 393 renal -63.1% | SF-268 CNS 5.42% | SF-295 CNS -27.1% | SF-539 CNS -91.4% | UACC-257 melanoma -53.5%

CC[C@H](C)[C@H]1O[C@]2(C=C[C@@H]1C)C[C@@H]1C[C@@H](C/C=C(\C)[C@@H](O[C@H]3C[C@H](OC)[C@@H](O[C@H]4C[C@H](OC)[C@@H](NC)[C@H](C)O4)[C@H](C)O3)[C@@H](C)/C=C/C=C3\CO[C@@H]4[C@H](O)C(C)=C[C@@H](C(=O)O1)[C@]34O)O2
active: NCI-H23 lung -68.8% | NCI-H226 lung -75.2% | NCI-H322M lung -22.3% | HOP-62 NSCLC -60.9% | NCI-H460 lung -77.4% | HOP-92 NSCLC -33.8% | NCI-H522 lung -70.3% | A549/ATCC NSCLC -51.6% | 786-0 renal -88.4% | COLO 205 colon -71.6% | DU-145 prostate -85.2% | K-562 leukemia -41.4% | MALME-3M melanoma -67.2% | MDA-MB-231 breast -71.9% | RXF 393 renal -88.4% | SF-268 CNS -56% | SF-295 CNS -65.6% | SF-539 CNS -79.7% | UACC-257 melanoma -56.7% | M14 melanoma -68.6%
